In PubChem BioAssay AID488969 (Vanderbilt High Throughput Screening Facility, 2010):
Over roughly 110,000 compounds, “z-score” has its median near -0.1; the highest 2% begin near 2. Many of the other results were omitted from the sample, so the highest values are more common in it than they were. The source made the active and inactive calls.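 Rule for the calls: active = z-score in the third read window above 3 or below -3; inactive = the rest.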 Residues, ends and D or L forms follow the SMILES beside them. *: point of attachment. OBn = c1ccc(CO*)cc1

molecular target: Metabotropic glutamate receptor 8 (Rattus norvegicus) (UniProt P70579); assay: rat mGluR8 modulators via GIRK flux, primary screen, cell-based, thallium flux, HTS (AID 488969); conditions: HEK293 rat mGluR8, GIRK (G protein-gated inwardly rectifying potassium channel) thallium flux, FluoZin2; at 10 µM; stronger effect = higher value; submaximal glutamate (EC20) added with thallium
Sequence (P70579 whole entry, looked up): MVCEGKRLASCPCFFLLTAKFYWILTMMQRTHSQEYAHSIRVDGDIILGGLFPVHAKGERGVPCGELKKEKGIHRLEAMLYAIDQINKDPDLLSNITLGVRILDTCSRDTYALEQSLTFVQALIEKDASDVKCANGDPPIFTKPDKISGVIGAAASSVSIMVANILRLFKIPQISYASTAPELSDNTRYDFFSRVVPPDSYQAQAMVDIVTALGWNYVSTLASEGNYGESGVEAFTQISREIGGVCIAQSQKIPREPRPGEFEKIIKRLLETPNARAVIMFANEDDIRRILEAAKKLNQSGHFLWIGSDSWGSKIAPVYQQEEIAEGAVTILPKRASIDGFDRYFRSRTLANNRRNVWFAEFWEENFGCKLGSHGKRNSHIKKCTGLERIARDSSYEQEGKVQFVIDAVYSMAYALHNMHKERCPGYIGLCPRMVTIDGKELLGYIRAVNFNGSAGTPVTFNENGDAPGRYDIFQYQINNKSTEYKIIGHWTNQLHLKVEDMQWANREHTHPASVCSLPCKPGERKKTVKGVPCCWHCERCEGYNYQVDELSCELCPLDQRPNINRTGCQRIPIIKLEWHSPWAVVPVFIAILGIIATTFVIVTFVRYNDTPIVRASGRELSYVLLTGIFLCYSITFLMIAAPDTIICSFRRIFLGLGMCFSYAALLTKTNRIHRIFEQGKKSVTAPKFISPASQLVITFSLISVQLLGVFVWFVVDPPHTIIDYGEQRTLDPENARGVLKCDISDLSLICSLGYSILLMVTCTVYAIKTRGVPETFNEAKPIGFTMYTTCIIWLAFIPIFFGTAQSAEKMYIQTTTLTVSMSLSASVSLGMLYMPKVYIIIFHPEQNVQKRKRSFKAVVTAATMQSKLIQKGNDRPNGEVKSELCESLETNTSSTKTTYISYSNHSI

SMILES | z-score
O=C(COC(=O)CCC1CCCC1)Nc1ccc(Cl)cc1F | -0.306
CCOC(=O)c1ccc(NC(=O)c2ccc(NC(=O)c3ccccc3)cc2)cc1 | -0.341
O=C(O)C1CC(=O)n2c(nc3ccccc32)S1 (centres undefined) | 0.555
CCSc1nnc(NC(=O)NC(CC)(C(F)(F)F)C(F)(F)F)s1 | 3.86 (active)
Cc1ccnc(N(C(=O)c2cccs2)C(=O)c2cccs2)c1 | -0.0449
CN1/C(=C/C(=O)c2ccc(Cl)cc2)Sc2cc3c(cc21)OCO3 | -1.93
CCOc1ccccc1Nc1ncccc1C(=O)N1CCCC1 | 1.1
Cc1c(C(C)(C)C)c(C=S)n2ccccc12 | -0.503
Cn1ccnc1SCC(=O)Nc1ccc(Oc2ccccc2)cc1 | 2.29
O=C(Cn1nnc(-c2ccccc2F)n1)Nc1cccc2ncccc12 | 2.27
Cc1nc2sccn2c(=O)c1Br | 0.0767
Cc1c(N=C2SCC(=O)N2/N=C/c2ccccc2Cl)c(=O)n(-c2ccccc2)n1C | 0.339
Cc1cc(C)cc(NS(=O)(=O)c2ccc(NC(=S)Nc3ccccc3)cc2)c1 | 9.02e-05
FC(F)Oc1ccc(NC(=S)NCc2ccccc2)cc1Cl | 0.178
O=C(Nc1ccc(Cl)c(Cl)c1)Nc1nnc(CC2=CCCCC2)s1 | 0.0021
CCN(CC)C(=O)Cn1nc(C)c2ccccc2c1=O | -0.346
S=c1nc2ccccc2c2nc(-c3ccccc3)[nH]n12 | 2.81
COc1ccc(Cl)c(N2CCN(CCCNC(=O)Nc3ccc(C)cc3)CC2)c1 | 2.3
CC(C)OC(=O)c1cc2c(ccn2C)n1CC(=O)N(Cc1ccccc1)c1ccc(F)cc1 | -0.00352
O=C(Nc1ccc(Br)cc1)c1ccc(N2C(=O)C3CC=CCC3C2=O)cc1 (centres undefined) | 0.106
Cc1c(NC(=O)CC(=O)Nc2c(C)n(C)n(-c3ccccc3)c2=O)c(=O)n(-c2ccccc2)n1C | -0.0936
CC(=O)Nc1nc(=S)ss1 | 0.468
O=C(O)c1cccc(-c2ccc(/C=N/NC(=O)c3cccnc3)o2)c1 | -0.216
N#CC1(Cc2ccccc2)c2ccccc2C=CN1C(=O)c1ccccc1 (centres undefined) | -0.211

SMILES | z-score
CCC1CCCCN1CCn1c(=S)[nH]c2cc(OC)c(OC)cc2c1=O (centres undefined) | 2.07
COc1cccc(-c2cc(C(=O)N3CCN(Cc4ccccc4)CC3)no2)c1 | 0.395
Cc1ccc(CNC(=O)/C=C/c2c(Cl)cccc2Cl)cc1 | -0.641
COc1ccccc1OCCCOc1c(C)cc(C)cc1Br | -0.185
CCn1cc(CNC(=O)CCSc2nc(-c3ccco3)cc(C(F)(F)F)n2)cn1 | -0.23
CCC(=O)Nc1nnc(SCc2ccc(F)cc2)s1 | -0.00764
CN(C)C(CNS(=O)(=O)c1ccc(Cl)cc1)c1cccnc1 (centres undefined) | -0.0299
CCn1c(SCC(N)=O)nnc1-c1ccc(S(=O)(=O)N2CCN(C)CC2)cc1 | -0.217
CCN(CC)CCNC(=O)c1ccc(NC(=O)c2ccc(Cl)c(S(=O)(=O)Nc3ccccc3OC)c2)cc1 | 2.14
COc1cc2c(C(=O)NCc3ccc4c(c3)OCO4)cn(C)c(=O)c2cc1OC | -0.397
O=P(c1ccccc1)(c1ccccc1)N(c1ccccc1)c1ccccc1 | -0.752
COc1cccc(N(C(=O)Cn2nnc(-c3ccc(C)o3)n2)C(C(=O)NC(C)(C)C)c2cccs2)c1 (centres undefined) | 0.439
CC(=O)c1cccc(NC(=O)C2CC(c3ccc(F)cc3)=NO2)c1 (centres undefined) | -0.0875
Cc1cccc(CCNC(=O)C2CCC(CNc3c(N4CCCC4)c(=O)c3=O)CC2)c1 (centres undefined) | -0.262
CCOc1ccc(NC(=S)Nc2ccc(C)c([N+](=O)[O-])c2)cc1 | 0.652
COc1ccc(/C=C2\SC(=O)NC2=S)cc1OC | 2.05
Oc1[nH]c2ccccc2c1N=Nc1nc2ccccc2s1 | 2.12
C=CCOc1cccc(C2/C(=C(/O)c3ccc(C)cc3)C(=O)C(=O)N2CCN2CCOCC2)c1 (centres undefined) | 3.31 (active)
CCc1cc2c(N=Nc3c(O)[nH]c4ccccc34)ncnc2s1 | -0.149
CCn1cc(C(=O)N2CCN(Cc3ccc4c(c3)OCO4)CC2)c(=O)c2ccc(C)nc21 | -0.451
Nc1ccc(S(=O)(=O)N2CCCC2)cc1 | -0.115
O=C(CN1CCC(n2nnc3cc(F)ccc32)CC1)N1CCc2ccccc2C1 | -0.899
CCOc1ccc(S(=O)(=O)N2CCN(Cc3ccccc3)CC2)c2cccnc12 | 0.939
Cc1ccc2cccc(NC(=S)NC(=O)c3ccnn3C)c2n1 | 2.25

SMILES | z-score
CC(C)CC(=O)NC(=S)Nc1ccc(Cl)cn1 | 2.96
CCCCN(CC)CCCNC(=O)CC1Nc2ccccc2NC1=O (centres undefined) | 0.0522
O=C(CSc1ccc(Cl)cc1)N1CCN(c2ccc(Cl)cc2[N+](=O)[O-])CC1 | -0.109
CCOc1cc(C)c(S(=O)(=O)Nc2ccc(F)cc2)cc1C | 0.564
CCOC(=O)C1=C(C)OC(N)=C(C#N)C1c1cc(F)ccc1F (centres undefined) | -2.09
O=C(Nc1ccccc1)Nc1ccccn1 | 0.139
COCCn1c(=S)[nH]c2cc(C(=O)N3CCN(c4ccc(F)cc4)CC3)ccc2c1=O | 4.3 (active)
COC(=O)c1ccc(CSc2nc3c(cnn3-c3ccccc3)c(=O)[nH]2)o1 | -0.686
NC(=O)C1CNc2ccccc2O1 (centres undefined) | 2.79
COC(=O)c1sccc1NC(=S)N1CCN(c2ccccc2)CC1 | -0.397
CCCOC(=O)NC(CC)COC(=O)Nc1cccc(C)c1C (centres undefined) | 3.15 (active)
CCOC(=O)c1c(-c2ccc(C)o2)csc1NC(=O)CSc1nnc(C)s1 | -1.11
CC1CCC(n2c(=S)[nH]c3ccccc3c2=O)CC1 (centres undefined) | 8.55 (active)
N#CCSc1nc2ccc(N3CCOCC3)cc2c(=O)n1CCc1ccccc1 | 4.95 (active)
CC(C)C(NS(=O)(=O)c1cccc2nsnc12)C(=O)NCc1ccc2c(c1)OCO2 (centres undefined) | -0.269
CC(C)CN1C(=O)/C(=C/c2cccs2)NC1=S | 15.8 (active)
S=C1NCCc2ccc(Cl)cc2C1c1ccccc1 (centres undefined) | -0.00171
O=C(CSc1n[nH]c(-c2cccnc2)n1)Nc1ccccc1 | -0.272
Cc1nc2cc(C(=O)OCC(=O)Nc3ccc(C#N)cc3)ccc2n1-c1ccccc1 | -0.0383
COCCN(Cc1ccccc1)C(=S)Nc1ccc(OC(F)F)cc1 | -0.227
O=C(Cc1ccccc1)Nc1nnc(-c2cccs2)s1 | 0.154
OCCNc1ncnc2c1ncn2Cc1ccccc1 | -0.662
Cc1nn(C)c(Cl)c1NC(=O)OCc1ccccc1 | -0.064
CCOC(=O)c1c(C)[nH]c(C(=O)COC(=O)CNC(=O)c2ccc(Br)cc2)c1C | -0.279

SMILES | z-score
CCN(c1c(C)n(C)n(-c2ccccc2)c1=O)S(C)(=O)=O | 0.17
CC(=O)c1cnn(-c2cc(Oc3cccc(C)c3)ncn2)c1C | 2.24
O=[N+]([O-])c1ccc(N2CCCCC2)cc1NCCOc1ccccc1 | 0.0562
COC(=O)c1ccccc1NC(=S)NC(=O)c1cccc2ccccc12 | 0.972
O=C(CNC(=O)c1ccccc1F)NCCOc1ccccc1Cl | -0.065
CN(C(=O)COC(=O)CNC(=O)c1sc2ccccc2c1Cl)c1ccccc1 | -0.854
Cc1cccc(C(=O)Nc2ccc(NC(=O)Cc3ccc(Cl)cc3)cc2)c1 | -0.0593
CCOC(=O)c1sc(C)c(C(=O)NCC(C)(C)CN(C)C)c1N | 0.753
c1ccc(CNc2nc(-c3cccs3)nc3ccccc23)cc1 | 0.32
CN(Cc1ccccc1)c1ccc(N2C(=O)CCCC2=O)cc1[N+](=O)[O-] | -0.202
O=C(CCl)c1ccc(Cc2ncc(C(F)(F)F)cc2Cl)s1 | -0.0387
CCOC(=O)/C(C(N)=NC(C)C)=C(\O)c1ccccc1 | 0.0345
Cc1ccc(C(=O)CSc2nnc(-c3ccccc3)o2)cc1 | 0.068
Cc1cc(C)c(NC(=O)c2ccccc2N(C)S(C)(=O)=O)c(C)c1 | 0.0701
O=S(=O)(Nc1ccc2nc(-c3ccc(Br)o3)[nH]c2c1)c1ccccc1 | -0.849
CCOc1ccc2nc(NC(=O)CN3CCN(C)CC3)sc2c1 | 0.433
COc1ccccc1N1CCN(C(=O)Cn2c(=O)[nH]c3ccsc3c2=O)CC1 | -0.563
COc1ccc(-c2nc(NC(=O)CSc3nnc4ccccn34)ns2)cc1 | -0.0274
CCCCN(C)C(=S)Nc1ccc(Oc2ccccc2)cc1 | 1.42
CCc1cc(C(=O)NCCN(C)C)cs1 | 0.168
O=C(NC(=S)Nc1ccc(N2CCOCC2)cc1)c1ccco1 | 3.46 (active)
CC1CCN(c2cc(N3CCOCC3)c([N+](=O)[O-])cc2F)CC1 | 2.53
CCC(C)C(N)C(=O)NC(CCC(=O)OCc1ccccc1)C(N)=O (centres undefined) (H-Ile-Glu(OBn)-NH2; configuration not given here) | 0.0296
CCn1c(SC(C)C(=O)OC)nnc1-c1c[nH]c2ccccc12 (centres undefined) | -0.657

SMILES | z-score
Cc1nnc(SCC(=O)N2c3ccccc3C(C)(c3ccc(Cl)cc3)CC2(C)C)s1 (centres undefined) | 0.227
CCOc1ccc(C2=C(C=Nc3c(C)n(C)n(-c4ccccc4)c3=O)C(c3ccc(F)cc3)c3ccccc3O2)cc1 (centres undefined) | 1.53
CCC(=O)Nc1ccc(NC(=O)CN2CCCC(C)C2)c(Cl)c1 (centres undefined) | -0.146
CC1CCCCC1NC(=O)CSCC(=O)O (centres undefined) | -0.0424
O=S(=O)(c1ccccc1)N1CCN(C(=S)Nc2ccc(F)cc2)CC1 | 3.37 (active)
CCOC(=O)NC1(NCC(C)C)Oc2ccccc2O1 | -0.313
Cc1onc(-c2ccccc2)c1C(=O)NC(=S)Nc1sc2c(c1C#N)CCCC2 | 4.1 (active)
c1ccc(-n2nnnc2NC2CCCCC2)cc1 | -0.018
C=CCn1c(N)c(C(=O)NCC2CCCO2)sc1=S (centres undefined) | 0.129
O=c1c2ccccc2[nH]c(=S)n1CC1CCCO1 (centres undefined) | 0.302
O=S(=O)(Nc1ccc2c(c1)OCCO2)c1ccc(F)cc1 | -0.102
CC/C(=N\NC(=S)Nc1cc(C)ccc1C)c1ccc(OC(F)F)cc1 | 3.47 (active)
CCC(C)NC(=O)Cn1c(COc2ccc(Cl)cc2Cl)nc2ccccc21 (centres undefined) | -2.32
CN=c1scc(-c2cccs2)n1/N=C/c1ccccc1O | 0.0374
CCCN1C(=O)/C(=C/c2ccco2)SC1=Nc1ccc(OC)cc1 | -0.105
O=C(O)C1C2C=CC(C2)C1C(=O)NC1CCN(Cc2ccccc2)CC1 (centres undefined) | 0.581
O=C(c1ccc2snnc2c1)N1CCN(c2ccccn2)CC1 | -0.329
COc1ccc(/C=N/NC(=O)CSc2nnc(C)n2-c2ccccc2)c(OC)c1OC | -0.14
CCC(C)(C(=O)NC1CCCCC1)N(C(=O)c1ccccn1)c1ccc(C)cc1 (centres undefined) | -0.103
OCCN(Cc1ccccc1)Cc1ccc(C(F)(F)F)cc1 | -0.0102
CCOCC(=O)Nc1nc(-c2ccccc2)c(CC)s1 | -0.107
Cc1cc(C)c(S(=O)(=O)c2ccccc2C)c(Cl)n1 | -0.119
CCn1c(SCC(=O)Nc2ccc(C)cc2)nc2nc3c(cc2c1=O)CCCC3 | 0.307
